Experiments:
Experiment in all cases: PBM binding z-score (relative to random genomic background probes); higher = stronger binding; sequences stand for … in GC…GCGATTGACAGCGTAGAATGAAGG
[1] = tested on: FXR:RXRa (NR concentration 270 nM, RXRa partner concentration 90 nM)
Procedure, shortened: (§1)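 Binding buffer was PBS pH 7.4 with 2% milk, 0.02% Triton X-100, 1 mM DTT, 0.2 mg/mL BSA and 0.4 mg/ml salmon testes DNA. In it, ligand-free nuclear receptor dimers were incubated 1 h on custom Agilent 4×180K protein-binding microarrays carrying double-stranded probes. Antibodies against each partner (one per run) detected binding, and z-scores were calculated against random background probes after regression normalization of scanned fluorescence.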

[2] = tested on: LXRa:RXRa (NR concentration 270 nM, RXRa partner concentration 90 nM)
Procedure, shortened: as §1

[3] = tested on: LXRa homodimer (NR concentration 270 nM)
Procedure, shortened: as §1

[4] = tested on: LXRb:RXRa (NR concentration 270 nM, RXRa partner concentration 90 nM)
Procedure, shortened: as §1

[5] = tested on: LXRb homodimer (NR concentration 270 nM)
Procedure, shortened: as §1

[6] = tested on: PPARg:RXRa (NR concentration 180 nM, RXRa partner concentration 90 nM)
Procedure, shortened: as §1

[7] = tested on: PPARg:RXRa 270nM:90nM, anti-RXR (NR concentration 270 nM, RXRa partner concentration 90 nM)
Procedure, shortened: as §1

[8] = tested on: PPARg:RXRa 30nM:10nM, anti-RXR (NR concentration 30 nM, RXRa partner concentration 10 nM)
Procedure, shortened: as §1

[9] = tested on: PPARg:RXRa 90nM:30nM, anti-RXR (NR concentration 90 nM, RXRa partner concentration 30 nM)
Procedure, shortened: as §1

[10] = tested on: PPARg:RXRa DBDmut IVT, anti-RXR (DBD mutation: RXRa K156A/R161A, NR concentration 270 nM, RXRa partner concentration 90 nM)
Procedure, shortened: as §1

[11] = tested on: PPARg:RXRa IVT, anti-PPARg (NR concentration 270 nM, RXRa partner concentration 90 nM)
Procedure, shortened: as §1

[12] = tested on: PPARg DBDmut:RXRa IVT, anti-PPARg (DBD mutation: PPARg1 K132A/R137A, NR concentration 270 nM, RXRa partner concentration 90 nM)
Procedure, shortened: as §1

[13] = tested on: PPARg DBDmut IVT, anti-PPARg (DBD mutation: PPARg1 K132A/R137A, NR concentration 270 nM)
Procedure, shortened: as §1

[14] = tested on: PPARg homodimer (NR concentration 180 nM)
Procedure, shortened: as §1

[15] = tested on: PXR:RXRa (NR concentration 270 nM, RXRa partner concentration 90 nM)
Procedure, shortened: as §1

[16] = tested on: PXR homodimer (NR concentration 270 nM)
Procedure, shortened: as §1

[17] = tested on: RARa:RXR (NR concentration 270 nM, RXRa partner concentration 90 nM)
Procedure, shortened: as §1

[18] = tested on: RARa homodimer (NR concentration 270 nM)
Procedure, shortened: as §1

[19] = tested on: RARb:RXRa (NR concentration 270 nM, RXRa partner concentration 90 nM)
Procedure, shortened: as §1

Sequence	PBM binding z-score [1]	PBM binding z-score [2]	PBM binding z-score [3]	PBM binding z-score [4]	PBM binding z-score [5]	PBM binding z-score [6]	PBM binding z-score [7]	PBM binding z-score [8]	PBM binding z-score [9]	PBM binding z-score [10]	PBM binding z-score [11]	PBM binding z-score [12]	PBM binding z-score [13]	PBM binding z-score [14]	PBM binding z-score [15]	PBM binding z-score [16]	PBM binding z-score [17]	PBM binding z-score [18]	PBM binding z-score [19]
CCTTACGGGTCAGTGACAGGTTATAGCATTTGGA	4.29	3.37	0.351	2.96	-0.126	1.94	2.4	0.815	1.86	1.83	1.86	0.385	0.16	1.97	2.36	0.241	3.19	0.476	3.5
TCTCGGAGGACACGAAGGTCAAAGCTTTCCAGAG	2.68	2.91	2.05	2.91	-0.25	1.14	2.53	2.73	2.51	1.76	1.71	-0.973	-1.26	1.25	3.68	2.71	3.62	0.304	3.66
GCTAGTTGGTCAGTAAATGGTCACACACCGGTCG	0.041	-0.126	-0.00637	-0.244	-0.204	0.366	-0.00235	-0.52	-0.282	0.302	0.493	0.157	0.192	0.621	-0.0876	-0.353	0.368	0.255	1.2
CATACTAGGTCAAAGGTCAAAGTCGAGCCAACCA	8.57	7.39	7.06	7.48	3.69	13.2	10.9	12.6	12.5	7.72	8.62	2.89	3.65	3.93	6.81	1.91	8.63	1.65	5.97
CCTAGCAGACCAATCTGGGTCACTCAAGGCTTGA	0.219	0.374	-0.629	0.514	-1.09	1.8	2.09	0.195	1.21	4.01	4.87	0.573	-0.876	0.484	0.638	-0.509	1.57	-0.18	0.96
GCTTACGGGTCAAAGGTTATAACATGAATAGAAT	7.52	5.95	0.829	5.89	1.05	11.2	9.66	8.65	10.4	4.69	5.8	1.74	2.86	3.61	6.24	0.489	8.14	0.937	4.53
AGAATGAGGTTACACGTAGATCAGGGAAGAAAGT	2.62	1.97	-0.126	1.74	-0.022	2.84	2.76	0.95	1.91	4.19	3.53	1.09	0.468	1.27	1.36	-0.00272	1.84	0.499	2.07
ATCGAAAGGTGGACGAGGTGAGTATACACCGTTT	0.217	-0.178	-0.304	-0.111	-0.212	0.872	0.439	0.356	0.402	-0.328	0.716	0.496	0.266	0.223	0.219	0.0997	0.702	0.444	0.89
CCTACTGGGCCATTGAGAGGTCATTGATCATATG	1.94	3.79	6.21	3.34	0.0421	1.83	2.82	0.314	1.68	4.21	3.95	-0.492	0.0836	2.14	4.37	2.03	4.26	0.245	2.82
TAGCCTCGGTCATTGGGCCAGTATAGTACGCATC	0.733	0.704	0.605	0.0326	-0.0168	0.597	0.0656	-0.712	-0.209	0.608	1.16	-0.424	-0.786	-0.222	-0.491	-0.977	-0.492	-0.437	2.33
AGAATGAGGTTAACAAAGATCAGGGAAACGCTTG	2.66	5.37	0.105	2.63	-0.171	2.62	2.59	1.09	1.88	3.76	3.12	0.964	0.512	0.76	1.72	0.159	2.07	1.01	2.01
ACTAGTTGGTCAGCTGAGGTCACACTCAATTCGG	3.79	3.19	2.29	3.64	0.527	1.23	1.94	0.159	1.26	1.55	2.58	0.716	-0.0108	1.84	5.39	1.85	4.51	0.596	3.54
TAGCCTAGGTCATGCGGGCCAGTATAGTGTCGGC	3.95	3.16	0.141	1.55	-0.409	1.98	2.32	-0.028	1.01	1.77	2.76	-0.107	-0.0866	0.667	1.37	-0.724	2.44	-0.846	3.66
CCTAGCCGGCCAATCTGGGTCACTCAAGGCTTGA	0.614	0.785	0.0438	1.02	-0.78	1.68	2.15	-0.425	1.27	3.39	4.68	-0.873	-0.666	0.858	1.03	-0.396	2.24	-0.278	1.4
CCTTACGGGTCTCTCCAGGTTATAGCATCGGAGT	0.0576	2.63	0.136	0.0193	-0.526	-0.0815	-0.225	-0.385	-0.47	0.165	0.161	-0.412	-0.96	0.354	0.294	-0.138	0.923	0.0233	0.15
GGTACGAGGGCAAAGTTGATAGCATCTGTCGACG	1.46	1.03	-0.421	0.954	-0.42	5.89	6.23	4.16	6.02	2.41	3.4	0.0227	-1.04	1.2	0.895	0.0381	1.42	-0.085	2.33
CAATCTAGGTCAAAGGTCAAAGTCGAGCCAACCA	8.46	7.47	6.51	7.41	3.28	14	11.2	12.9	13.1	8.91	9.32	3.79	6.44	3.41	6.92	1.82	8.3	1.8	5.89
CAAACTAGGTCACCGTAAGGTCAAAGTCCGCATG	6.58	6.1	5.47	5.55	1.46	9.41	7.89	5.84	7.64	8.08	9.03	2.73	1.86	6.09	6.21	2.62	7.31	1.95	5.57
CCCGCTAGGTCATGGTCAGCTAATCTACAGTATG	3.68	2.72	0.611	2	-0.348	2.43	2.82	0.967	1.94	3.87	3.52	-0.299	-0.741	1.77	1.49	-0.038	2.33	0.196	3.83
CCTAGTTGGTCAAGGTCTCACACGCTATAGGTAC	0.271	0.379	0.569	0.343	0.483	0.786	1.09	0.321	0.561	1.7	1.75	-0.0151	0.765	1.47	0.365	0.749	0.511	1.56	1.48
CCTAGTTGGTCAGGTGGTCACACACCGGATATGA	0.558	0.139	0.26	0.406	-0.0912	0.84	1.18	0.231	0.655	0.0405	0.926	-0.00343	-0.318	1.26	0.174	0.369	0.505	1.18	1.25
TCTCGGAGGACACGAAAGGTCTGAGCTCGACATC	0.119	-0.119	-0.569	-0.279	-0.889	0.108	1.01	1.92	1.49	1.62	-0.101	-0.378	-0.264	0.204	-0.0379	-0.678	0.227	-0.321	1.7
CAAACTAGGTCACGAAAGGTCAAATTCGAATGAC	7.71	8.3	8.38	7.56	3.75	10.6	8.52	7.21	8.47	8.4	9.14	3.89	2.38	4.71	7.07	2.34	7.31	2.58	6
TCTAGCAGGCCATAGGGTCACTCAAGAGGTACGG	2.31	1.65	-0.243	1.73	-0.428	2.46	3.27	2.5	3.13	1.23	1.69	-1.22	-0.48	0.644	2.43	-0.246	3.69	0.229	2.75
ATCGAAGGGTCGAAGGTGAGTATACCCACCCGAA	1.3	1.26	-0.26	1.21	-0.316	2.73	3.11	1.08	2.47	-0.959	1.2	0.357	-0.0817	0.676	1.64	-0.184	2.48	-0.374	2.15
CATACAGGGTAAGCTAGGCCAGAGTAGGGACGGC	0.167	0.793	-0.335	-0.589	-0.153	0.575	-0.433	-0.335	-0.43	0.432	0.87	-0.00431	-0.34	-0.902	-0.7	-0.446	-0.142	0.0109	0.588
CGTCCAAGGTCCATGCTAGGTCAGTGAAAGCATT	0.162	3.49	0.25	0.906	-0.855	-0.453	-0.317	-0.678	-0.366	0.0985	0.351	-0.956	-1	0.21	0.422	-0.0884	1.35	-0.265	1.7

Reference: the supplement of paper PMC6555819
